In PubChem BioAssay (NCI):
Compounds without any hit were thinned out: in the full panel of roughly 83,000, 20% have a hit.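 The test compound was applied at a single concentration to cells in 96-well plates for 48 hours, and percent growth was recorded.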 Values without a mark were called inactive. Activity calls are given as the source filed them. Rule for the calls: active = growth percent below 10; inactive = the rest.

Key:
Test in all cases: NCI-60 one-dose screen, 48 h (100 = growth as untreated, 0 = no growth, -100 = all killed)
Details in all cases: 10 µM unless noted
[1] = system: HCT-15 colon
[2] = system: HT29 colon
[3] = system: SNB-75 CNS
[4] = system: SNB-19 CNS
[5] = system: U251 CNS
[6] = system: SK-MEL-5 melanoma
[7] = system: UACC-62 melanoma
[8] = system: LOX IMVI melanoma
[9] = system: SK-MEL-28 melanoma
[10] = system: PC-3 prostate

| SMILES | growth [1] | growth [2] | growth [3] | growth [4] [%] | growth [5] | growth [6] | growth [7] | growth [8] | growth [9] | growth [10] [%] |
| --- | --- | --- | --- | --- | --- | --- | --- | --- | --- | --- |
| O=C(/C=C/c1cccc(O)c1)c1cccc(-n2cc(-c3ccccc3)[nH]c2=O)c1 | -18.9% (active) | 9.73% (active) | 41.2% | 50 | -77% (active) | 55.3% | 55.7% | -69.5% (active) | 30.8% |  |
| CC(NC(N)=S)c1ccccc1 (stereo not given) | 104% | 110% | 95.1% | 102 | 105% |  | 101% | 85% | 110% | 108 |
| CCOc1cc(/C=C/C(=O)CC(=O)/C=C/c2ccc(OC(=O)CNCCN(CC)CC)c(OCC)c2)ccc1OC(=O)CNCCN(CC)CC | -59.1% (active) | -88% (active) | -15.1% (active) | 11.4 | -60.1% (active) | -90.1% (active) | -70.9% (active) | -82.3% (active) | -57.1% (active) |  |
| O=C(Nc1nc(-c2ccc(Cl)cc2)cs1)c1cc(-c2ccc(Br)cc2)nc2ccc(Cl)cc12 | 10.8% | 9.1% (active) | 32.7% | 56 |  | 14% | 42% | 20.3% | 52.9% | 40.2 |
| Cc1sc2nc3c4ccccc4c(NCCCN(C)C)nn3c(=O)c2c1C | 17.1% | -17.8% (active) | 54.3% | 81.6 |  | 9.72% (active) | 44.3% | -39% (active) | -87.5% (active) | 50.9 |
| Cc1cc(C)c(C(=O)c2cccs2)c(C)c1 | 102% | 98.4% | 86.2% | 99.6 | 97.5% | 109% |  | 102% | 114% |  |
| O=c1sc2ncnc3ncn1c32 | 78% | 56.2% | 46.1% | 97.4 |  | 89.3% | 56.8% | 12.7% | 99.6% | 75.8 |
| Cc1cc(-c2ccccc2)cc(C)n1 | 105% | 99% | 86.1% | 99.4 |  | 106% | 103% | 96.9% | 107% | 96.6 |
| O=CN1N=C(c2ccc(Nc3ccnc4cc(Cl)ccc34)cc2)CC1c1ccc(Cl)cc1 (stereo not given) | 16.4% | 5.55% (active) | 4.26% (active) | 44.5 | 27.6% | -27.4% (active) | 28.7% | 32% | 39.2% |  |
